Records with an inconclusive call do not appear. Unmarked numbers belong to inactive results. Active and inactive are the calls of the source. The call rests on the fitted dose curve; in most records, active means well fitted curve in the direction sought with a large enough effect; inconclusive means small, poorly fitted or top-dose-only effect, or another doubt; inactive means no such curve, though single readings can be large; an effect the other way counts as inactive or inconclusive.
Legend:
HeLa = experiment: Primary qHTS to identify gynecologic anti-cancer compounds using libraries of approved drugs and bioactive compounds (AID 1345084); conditions: Gynecologic cancer cell panel viability, ATPlite luminescence, 48 h; series mostly up to 57.5 µM; further: nearly all actives have a fitted effect of over 55% in size
Summary of the method: (§1)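 Five-concentration response, 48 h; readout is ATP-driven luciferase luminescence.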

JEG-3 = experiment: as above; conditions: Gynecologic cancer cell panel viability, ATPlite luminescence, 48 h; series mostly up to 57.5 µM
Summary of the method: as §1

PA-1 = experiment: as above; conditions: Gynecologic cancer cell panel viability, ATPlite luminescence, 48 h; series mostly up to 57.5 µM
Summary of the method: as §1

Tov-21-G = experiment: as above; conditions: Gynecologic cancer cell panel viability, ATPlite luminescence, 48 h; series mostly up to 57.5 µM
Summary of the method: as §1

Tov112D = experiment: as above; conditions: Gynecologic cancer cell panel viability, ATPlite luminescence, 48 h; series mostly up to 57.5 µM
Summary of the method: as §1

OV90 = experiment: as above; conditions: Gynecologic cancer cell panel viability, ATPlite luminescence, 48 h; series mostly up to 57.5 µM
Summary of the method: as §1

SKOV3 = experiment: as above; conditions: Gynecologic cancer cell panel viability, ATPlite luminescence, 48 h; series mostly up to 57.5 µM
Summary of the method: as §1

[1] = qHTS assay to identify inhibitors of the type 1 interferon - major histocompatibility complex class I in skeletal muscle: Counter screen cell viability and HiBit confirmation (AID 1347412); conditions: iHSKM muscle cells + IFN-b, HiBiT or CellTiter-Glo, 24 h; for activity change, negative = inhibition: at 45.9 µM (top of the series); on all read-outs here: nearly all actives have a fitted effect of over 60% in size
Summary of the method: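 Myoblasts (C25cl48, HLA-B HiBiT) seeded in medium without dexamethasone, IFN-b 4 ng/ml added except unstimulated columns; 1 hr later compounds pinned (12-pt 1:3, top 46 uM final). Incubated 24 hrs, lysed 10 min, luminescence measured.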

Hek293T = experiment: Primary qHTS to identify gynecologic anti-cancer compounds using libraries of approved drugs and bioactive compounds (AID 1345084); conditions: Gynecologic cancer cell panel viability, ATPlite luminescence, 48 h, control line for the selectivity index; series mostly up to 57.5 µM; further: nearly all actives have a fitted effect of over 55% in size
Summary of the method: as §1

[2] = Drug repurposing screens with cells derived from glioblastoma tumor samples (AID 1345199); conditions: GBM patient neurospheres viability, ATP luminescence, 48 h; further: nearly all actives have a fitted effect of over 40% in size
Summary of the method: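 Primary testing used CD133+ neurospheres from four GBM patients, seven concentrations, 48 h exposure and ATP-based viability; confirmation added three slower-growing patient lines.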

[3] = at 45.9 µM (top of the series), tumour line B
[4] = at 45.9 µM (top of the series), tumour line D
[5] = at 46.1 µM (top of the series), tumour line C
[6] = at 20 µM (top of the series), tumour line C
On the % scale 0 is the no-effect control and ±100 the full control effect; potency means the concentration at half of the fitted maximal effect.

Compound: C[C@@]1(C(=O)Nc2ccc(F)nc2)CCCN1c1nc(Nc2cc(C3CC3)[nH]n2)c2cccn2n1
- Potency (HeLa): 3.98 µM (active)
- Potency (JEG-3): inactive
- Potency (PA-1): 5.01 µM (active)
- Potency (Tov-21-G): 12.6 µM (active)
- Potency (Tov112D): inactive

Compound: CC1(C)CC(=O)c2c(C(F)(F)F)nn(-c3ccc(C(N)=O)c(NC4CCC(O)CC4)c3)c2C1 (stereo not given)
- Potency (HeLa): inactive
- Potency (OV90): 0.316 µM (active)
- Potency (PA-1): 0.447 µM (active)
- Potency (SKOV3): 0.398 µM (active)
- Potency (Tov-21-G): 0.355 µM (active)
- Potency ([1]; HiBiT): 0.0701 µM (active)

Compound: Nc1[nH]nc2nnc(-c3c(-c4ccccc4)nn4ccccc34)cc12
- Potency (HeLa): inactive
- Potency (Hek293T): inactive
- Potency (OV90): inactive
- Potency (PA-1): inactive
- Potency (SKOV3): inactive
- Potency (Tov-21-G): inactive
- Potency (Tov112D): inactive

Compound: COc1ccc(Cn2ccc3ccc(C(=O)NO)cc32)cc1
- Potency (HeLa): inactive
- Potency (Hek293T): inactive
- Potency (OV90): inactive
- Potency (Tov112D): inactive

Compound: CN(C)c1ccc(-c2nc3ncc(Cl)c(N4CCN(CC(=O)Nc5nccs5)CC4)c3[nH]2)cc1
- Potency (Hek293T): inactive
- Potency (JEG-3): inactive
- Potency (OV90): inactive

Compound: Fc1ccc(CNc2ncnc3ccc(F)cc23)cc1
- Potency (HeLa): inactive
- Potency (JEG-3): inactive
- Potency (Tov-21-G): inactive
- Potency (Tov112D): inactive
- activity change, negative = inhibition ([1]; Viability): 2.98%

Compound: N#Cc1ccc(Oc2ccc3c(c2)COB3O)cc1
- Potency (Hek293T): inactive
- Potency (JEG-3): inactive
- Potency (OV90): inactive
- Potency (PA-1): inactive
- Potency (SKOV3): inactive
- Potency (Tov-21-G): inactive
- Potency (Tov112D): inactive

Compound: CN1CCN2c3ncccc3Cc3ccccc3C2C1 (stereo not given)
- activity, negative = cell killing [2, 3]: -0.787%
- activity, negative = cell killing [2, 4]: -14.6%
- activity, negative = cell killing [2, 5]: 14.4%

Compound: NCC1CCC(C(=O)O)CC1 (stereo not given)
- activity, negative = cell killing [2, 6]: 25.1%
- activity, negative = cell killing ([2]; at 21.2 µM (top of the series), tumour line B): -5.15%
- activity, negative = cell killing ([2]; at 21.2 µM (top of the series), tumour line D): -6.32%
- activity, negative = cell killing ([2]; at 21.3 µM (top of the series), tumour line A): -17.9%

Compound: OC(c1cc(C(F)(F)F)nc2c(C(F)(F)F)cccc12)C1CCCCN1 (stereo not given)
- activity change, negative = inhibition ([1]; HiBiT): -11.4%
- activity change, negative = inhibition ([1]; Viability): -12.8%

Compound: CCCCCCCCCCCCCCCC(=O)O[C@H]1[C@@H](O)[C@@H](O)[C@@H]([C@H](NC(=O)[C@@H]2C[C@@H](CCC)CN2C)[C@H](C)Cl)O[C@@H]1SC
- activity, negative = cell killing [2, 3]: -20%
- activity, negative = cell killing [2, 4]: -15.1%
- activity, negative = cell killing [2, 5]: 10.8%
- Potency ([2]; tumour line A): 17.8 µM (active)

Compound: CN1CC(=O)N2C(Cc3c([nH]c4ccccc34)[C@H]2c2ccc3c(c2)OCO3)C1=O (stereo not given in full)
- activity, negative = cell killing [2, 3]: -5.44%
- activity, negative = cell killing [2, 4]: -11.4%
- activity, negative = cell killing [2, 5]: -21.6%
- Potency ([2]; tumour line A): 11.2 µM (active)

Compound: C[C@@H]1CCO[C@H]2Cn3cc(C(=O)NCc4ccc(F)cc4F)c(=O)c(O)c3C(=O)N12
- Potency (JEG-3): inactive
- Potency (Tov-21-G): 25.1 µM (active)

Compound: CC(C)Oc1cc(Nc2nc(N[C@@H](C)c3ccc(F)cn3)ncc2Cl)[nH]n1
- Potency ([1]; HiBiT): 9.91 µM (active)

Compound: CCc1cc(-c2n[nH]c(C)c2-c2ccc3c(c2)OCCO3)c(O)cc1O
- activity change, negative = inhibition ([1]; Viability): -3.79%

Compound: CCC(=O)OCC(=O)[C@@]1(OC(=O)CC)[C@@H](C)C[C@@H]2[C@H]3CCC4=CC(=O)C=C[C@]4(C)[C@@]3(F)[C@@H](O)C[C@@]21C
- activity, negative = cell killing [2, 3]: -4.93%
- activity, negative = cell killing [2, 5]: 2.82%
- Potency ([2]; tumour line A): 11.2 µM (active)

Compound: Cc1cccc(Nc2nc(N[C@@H]3CCCC[C@H]3N)ncc2C(N)=O)c1
- Potency ([1]; HiBiT): 15.7 µM (active)

Compound: CC(C)CN(C[C@@H](O)[C@H](Cc1ccccc1)NC(=O)O[C@H]1CO[C@H]2OCC[C@H]21)S(=O)(=O)c1ccc(N)cc1
- activity, negative = cell killing [2, 3]: -11.9%
- activity, negative = cell killing [2, 4]: -22.5%
- activity, negative = cell killing [2, 5]: -17%
- Potency ([2]; tumour line A): 17.8 µM (active)

Compound: CN(C)CCN(C)C(=O)c1ccc(NC(=O)Nc2ccc(-c3nc(N4CCOCC4)c4ccn(CC(F)(F)F)c4n3)cc2)cc1
- Potency ([1]; Viability): 1.11 µM (active)

Compound: COc1ccc(-c2cc3nccn3c(Nc3ncccc3C(N)=O)n2)cc1OC
- Potency (Hek293T): inactive
- Potency (OV90): inactive
- Potency (PA-1): 3.55 µM (active)
- Potency (Tov112D): inactive
- Potency ([1]; HiBiT): 7.87 µM (active)
- activity change, negative = inhibition ([1]; Viability): -22.4%

Compound: COc1cc2nccc(Oc3ccc(NC(=O)Nc4ccc(F)cc4F)c(F)c3)c2cc1OC
- Potency ([1]; HiBiT): 8.83 µM (active)
- Potency ([1]; Viability): 7.87 µM (active)

Compound: CC[C@H]1OC(=O)[C@H](C)[C@@H](O[C@H]2C[C@@](C)(OC)[C@@H](O)[C@H](C)O2)[C@H](C)[C@@H](O[C@@H]2O[C@H](C)C[C@H](N(C)C)[C@H]2O)[C@](C)(O)C[C@H](C)C(=NOCOCCOC)[C@H](C)[C@@H](O)[C@]1(C)O
- activity, negative = cell killing [2, 3]: -8.15%
- activity, negative = cell killing [2, 4]: 4.24%
- activity, negative = cell killing [2, 5]: -6.06%

Compound: CC(C)(CO)[C@@H](O)C(=O)NCCC(=O)O
- activity, negative = cell killing [2, 3]: 1.18%
- activity, negative = cell killing [2, 4]: -3.38%
- activity, negative = cell killing [2, 5]: -2.72%

Compound: Clc1ccc(COC(Cn2ccnc2)c2ccc(Cl)cc2Cl)c(Cl)c1 (stereo not given)
- activity, negative = cell killing [2, 6]: -15.2%
- Potency ([2]; tumour line A): 5.62 µM (active)
- Potency ([2]; tumour line D): 14.1 µM (active)

Compound: CCC[C@H](N[C@@H](C)C(=O)N1[C@@H]2CCCC[C@H]2C[C@H]1C(=O)O)C(=O)OCC
- activity, negative = cell killing [2, 3]: -14%
- activity, negative = cell killing [2, 4]: -19.1%
- activity, negative = cell killing ([2]; at 46 µM (top of the series), tumour line A): -33%
- activity, negative = cell killing [2, 5]: -16.9%

Compound: Fc1ccc(C(c2ccc(F)cc2)N2CCN(CC=Cc3ccccc3)CC2)cc1
- activity, negative = cell killing [2, 5]: -6.32%
- Potency ([2]; tumour line A): 2.82 µM (active)
- Potency ([2]; tumour line D): 11.2 µM (active)

Compound: CNC(=O)c1cc(COc2nnc(Nc3ccc(Cl)cc3)c3ccoc23)ccn1
- activity change, negative = inhibition ([1]; Viability): -24.9%

Compound: C=CC(=O)Nc1cccc(Sc2nc(Nc3ccc(N4CCN(C)CC4)cc3)ncc2Cl)c1
- Potency (JEG-3): inactive
- Potency (OV90): inactive
- Potency (Tov-21-G): 12.6 µM (active)

Reference: PubChem BioAssay (NCATS)
